# Active and inactive are the calls of the source. Rule for the calls: active = hit-call score of the fitted dose curve at least 0.9, where 1 is the maximum; inactive = score below 0.9.
# Tests used:
# [1] = UKN5_HCS_SBAD2_neurite_outgrowth: University of Konstanz (UKN) Leist Lab Neurite Outgrowth Assay in human iPSC-derived immature Dorsal Root Ganglia Neurons (UKN5) (AID 2284070); settings: actives raise or lower the signal
# In short: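 Neurite area from calcein-AM high-content images after 24 h exposure (staining included), with H-33342 for viability, fitted both directions against DMSO. Cells: thawed immature SBAD2 peripheral neurons, 100.000 cells/cm2, with CHIR99021, SU5402, DAPT; dosing 1 h after seeding.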
# [2] = UKN4_HCS_LUHMES_neurite_outgrowth: University of Konstanz (UKN) Leist Lab Neurite Outgrowth Assay in human LUHMES cells (UKN4) (AID 2284206); settings: actives raise or lower the signal
# In short: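 After 24 h compound treatment beginning shortly after replating of 2-day-differentiated LUHMES cells, calcein-AM and H-33342 live staining allowed high-content imaging of neurite area and viability. Fitted bidirectionally against DMSO.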
SMILES,AC50 [1],AC50 [2],outcome [2]
COP(=S)(OC)SCn1nnc2ccccc2c1=O,35.1 µM (active),15.4 µM (active),–
CCOP(=O)(OCC)Oc1nc(Cl)c(Cl)cc1Cl,14.6 µM (active),–,inactive

# Reference: PubChem BioAssay (EPA / NIEHS)
